Test results as given in ChEMBL document CHEMBL1201862, “PubChem BioAssay data set” (2004).
In all, about 400,000 compounds went through this assay and about 2,100 (0.53%) were called active. Roughly 14% stayed inconclusive and do not appear here. This is one part of a sample in which actives are shown more often than they occur. No rule for the calls is given here.

biological target: Ataxin-2 (Homo sapiens) (UniProt Q99700); test: qHTS for Inhibitors of ATXN expression.; assay type: functional
Sequence (Q99700 whole entry): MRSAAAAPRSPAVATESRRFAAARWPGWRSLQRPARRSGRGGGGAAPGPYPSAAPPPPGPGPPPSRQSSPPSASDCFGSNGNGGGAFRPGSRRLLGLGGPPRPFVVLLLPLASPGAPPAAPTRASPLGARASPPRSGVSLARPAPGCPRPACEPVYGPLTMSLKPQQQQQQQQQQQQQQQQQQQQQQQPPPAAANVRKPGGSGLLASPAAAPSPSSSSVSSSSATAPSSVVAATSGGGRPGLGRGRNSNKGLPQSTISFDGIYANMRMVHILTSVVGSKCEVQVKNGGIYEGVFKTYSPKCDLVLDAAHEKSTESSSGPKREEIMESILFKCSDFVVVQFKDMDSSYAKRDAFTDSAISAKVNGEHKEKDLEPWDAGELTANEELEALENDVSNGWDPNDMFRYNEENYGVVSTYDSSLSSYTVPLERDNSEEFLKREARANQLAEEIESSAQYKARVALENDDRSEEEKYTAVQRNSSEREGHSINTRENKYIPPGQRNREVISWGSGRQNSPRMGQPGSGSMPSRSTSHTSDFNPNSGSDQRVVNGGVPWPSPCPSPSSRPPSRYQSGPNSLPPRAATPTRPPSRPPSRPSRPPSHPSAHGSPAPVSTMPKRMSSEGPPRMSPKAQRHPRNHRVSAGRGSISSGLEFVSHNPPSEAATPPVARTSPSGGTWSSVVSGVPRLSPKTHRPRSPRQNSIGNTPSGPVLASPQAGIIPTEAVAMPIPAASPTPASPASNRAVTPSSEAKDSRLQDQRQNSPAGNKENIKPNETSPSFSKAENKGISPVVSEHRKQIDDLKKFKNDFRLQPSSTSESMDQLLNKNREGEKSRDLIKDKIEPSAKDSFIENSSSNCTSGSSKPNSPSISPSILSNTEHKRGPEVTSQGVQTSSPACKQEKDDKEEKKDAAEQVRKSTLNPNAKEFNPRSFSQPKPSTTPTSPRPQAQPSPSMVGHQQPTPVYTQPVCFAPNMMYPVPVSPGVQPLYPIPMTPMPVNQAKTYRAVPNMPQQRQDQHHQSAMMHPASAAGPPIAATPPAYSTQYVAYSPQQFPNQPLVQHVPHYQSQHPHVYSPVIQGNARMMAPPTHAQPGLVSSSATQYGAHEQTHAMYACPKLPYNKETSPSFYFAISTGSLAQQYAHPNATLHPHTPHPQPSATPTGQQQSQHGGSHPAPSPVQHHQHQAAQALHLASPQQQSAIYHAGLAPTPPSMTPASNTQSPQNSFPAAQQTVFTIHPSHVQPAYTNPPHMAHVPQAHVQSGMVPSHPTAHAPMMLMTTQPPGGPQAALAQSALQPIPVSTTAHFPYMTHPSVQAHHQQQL

Row | Compound | Potency
1 | CC(=O)Nc1ccc(S(=O)(=O)Nc2nc(C)cc(-n3nc(C)cc3C)n2)cc1 | inactive
2 | C[n+]1c(/C=C/c2ccc(O)cc2)ccc2ccccc21 | 26.7 µM (active)
3 | Cc1ccc(-n2cc(CNCCCn3cccn3)c(-c3cccc(C)c3)n2)cc1 | 20 µM (active)
4 | Oc1nc2ccccc2nc1Cc1ccc(Cl)cc1 | inactive
5 | CC1C/C(=N\NC(=O)c2ccc([N+](=O)[O-])cc2)CC(C)(C)C1 (stereo not drawn) | inactive
6 | O=C(CCSc1ccc(Br)cc1)c1ccc(O)cc1 | 39.8 µM (active)
7 | CCCCn1c(N)c(N(CC)C(=O)c2cc(OC)cc(OC)c2)c(=O)[nH]c1=O | inactive
8 | COc1ccccc1/C=[N+](\[O-])C1SC(=S)N(C)C1(C)C (stereo not drawn) | inactive
9 | CC(C)c1cc(C(=O)N/N=C/C(Br)=C/c2ccccc2)[nH]n1 | 31.6 µM (active)
10 | CCCN(C(=O)c1cccc(S(=O)(=O)N2CCCc3ccccc32)c1)C1CCS(=O)(=O)C1 (stereo not drawn) | inactive
11 | CCOC(=O)c1sc(NC(=O)CCN2CCN(C)CC2)c(C(=O)OCC)c1C | inactive
12 | O=c1c2ccccc2c(-c2ccc(F)cc2)nn1-c1ccc(C(F)(F)F)cc1 | inactive
13 | COc1cc(/C=C/C(=O)N2C(=O)c3cccc(N)c3C2=O)cc(OC)c1OC | inactive
14 | C=CCOc1ccc(/C=N\NC(N)=S)cc1 | 22.4 µM (active)
15 | Cc1nn(-c2ccccc2)c(C)c1C(=O)Oc1ccccc1 | inactive
16 | O=S(=O)(c1ccc2nc(N3CCN(c4ccccc4)CC3)ccc2c1)N1CCCCC1 | inactive
17 | CCN(CC)C(=O)CN1C(=O)c2cccc3cccc1c23 | inactive
18 | CCOC(=O)c1sc2nc(C)nc(Nc3ccc(OC)c(OC)c3)c2c1C | inactive
19 | Cc1cc(F)ccc1S(=O)(=O)Nc1ccccc1C(=O)Nc1ccccc1-c1nc2ccccc2[nH]1 | 39.8 µM (active)
20 | CC1(C)CC(=O)C2=C(C1)c1c(ccc3ccccc13)NC2c1ccc(C(=O)O)cc1 (stereo not drawn) | inactive
21 | CCC1CN(C(=O)NCc2ccc(F)cc2)c2ccccc2O1 (stereo not drawn) | inactive
22 | Cc1ccc(CNC(=O)CN(C)S(=O)(=O)c2ccc(F)cc2)cc1 | inactive
23 | CC(=O)OCCn1c2nc(=O)[nH]c(=O)c-2nc2cc(C)c(C)cc21 | inactive
24 | COc1ccc(-c2cc3ccc(OC(C)C(=O)O)cc3oc2=O)cc1 (stereo not drawn) | inactive
25 | O=C(c1cccn2c(=O)c3cc(Cl)ccc3nc12)N1CCOCC1 | inactive
26 | Cc1nc2ccccc2n1/N=C/c1ccc([N+](=O)[O-])s1 | 23.8 µM (active)

Row | Compound | Potency
27 | Cc1ccc(C2CC(c3cccs3)=NN2C(=O)CCl)cc1 (stereo not drawn) | 25.1 µM (active)
28 | CCC(=O)Oc1ccc2c(c1)O/C(=C\c1ccco1)C2=O | inactive
29 | Cc1ccc(NC(=O)C2CCC(C(C)(C)C)CC2)cc1S(=O)(=O)N1CCOCC1 (stereo not drawn) | 31.6 µM (active)
30 | COCc1cc(O)nc(-c2ccc(C(F)(F)F)cc2)n1 | inactive
31 | CCCC(=O)Nc1nn(CCC)c2nc3ccccc3cc12 | inactive
32 | CCOc1ccccc1NC(=O)CN1C(=O)COc2ccccc21 | inactive
33 | COC(=O)Cn1c2ccccc2c2nc3ccccc3nc21 | inactive
34 | CC[C@H](C)/C=C(C)/C=C/C1=CC2=CC(=O)[C@]3(C)OC(=O)[C@@H](C(C)=O)[C@@H]3C2=CO1 | inactive
35 | Brc1cccc(OCCN2CCc3ccccc3C2)c1 | inactive
36 | CCCCc1c(-c2ccccc2Br)ncn1CCc1ccccc1OC | 28.2 µM (active)
37 | CSc1ccccc1NC(=O)CN(C)C(=O)CNc1ccc(C(F)(F)F)cc1[N+](=O)[O-] | inactive
38 | Nc1c(C(=O)N/N=C/c2cccnc2)oc2nc(-c3ccccc3)cc(-c3ccco3)c12 | inactive
39 | O=C(Nc1ccc2c(c1)OCO2)c1sc2cc(Cl)ccc2c1Cl | inactive
40 | CC1=CC(C)(C)N2C(=O)/C(=N/c3ccc(O)cc3)c3cccc1c32 | 31.6 µM (active)
41 | Cc1cccc(C)c1NC(=O)COC(=O)c1c2c(nc3ccccc13)/C(=C\c1ccc3c(c1)OCO3)CCC2 | inactive
42 | COc1ccc(-c2nc3c(-c4ccc(Cl)cc4)cnn3cc2C)cc1F | inactive
43 | COc1cccc2sc3cc(NCCCN4CCOCC4)ccc3c(=O)c12 | inactive
44 | COc1ccccc1Cc1c(C2CCCCC2)nc2ccc(C)cn12 | 20 µM (active)
45 | Cc1cccc(C)c1NC(=O)CN(C)C(=O)c1cccc(NS(=O)(=O)c2ccccc2)c1 | inactive
46 | O=c1oc2c(CN3CCN(CCO)CC3)c(O)ccc2cc1-c1ccccn1 | inactive
47 | Cc1ccc(C2C=C(c3ccccc3)Nc3nc(N4C(=O)CCC4=O)nn32)cc1 (stereo not drawn) | inactive
48 | CCOc1ccc(C2C=C(c3cccc(OC)c3)Nc3nnnn32)cc1 (stereo not drawn) | inactive
49 | CCOC(=O)c1c(CC(C)C)csc1/N=C/C1C(=O)CCCC1=O | inactive
50 | CC(C)(C)OC(=O)[C@H](Cc1ccccc1)NC(=O)c1[nH]cnc1C(=O)Nc1ccc(Cl)cc1 | 39.8 µM (active)
51 | CC(C)C1Cc2c(sc3ncnc(NN)c23)CO1 (stereo not drawn) | inactive
52 | C=CCNC(=S)N/N=C/c1ccc(-c2ccc(OC)cc2)o1 | inactive

Row | Compound | Potency
53 | CCCN(CCC)c1ccc(/C=C/c2ccc3cc(OCC)ccc3n2)cc1 | inactive
54 | COc1ccccc1Nc1nc(Cl)c(C=O)s1 | inactive
55 | O=c1cc(CN2CCN(S(=O)(=O)c3ccc4c(c3)OCCO4)CC2)c2ccc(O)cc2o1 | inactive
56 | O=C(Cn1nnc(-c2ccccc2)n1)NCC(=O)Nc1ccc(F)c(F)c1F | inactive
57 | COc1cc(OC)cc(C(=O)NNC(=S)NC(=O)c2cccnc2)c1 | inactive
58 | CC(=O)Nc1ccc(NC(=O)c2cc(=O)c3ccc(C)cc3o2)cc1 | inactive
59 | COc1ccc(-n2cc(-c3ccccc3)c3c(NCCCN4CCOCC4)ncnc32)cc1 | inactive
60 | Cc1ccc2cc(CN(Cc3ccc(F)cc3)Cc3nnnn3C3CCCC3)c(O)nc2c1 | 39.8 µM (active)
61 | COc1ccccc1CCn1cnc(Cc2ccccc2)c1C(C)C | 39.8 µM (active)
62 | CCOc1ccccc1NC(=O)c1sc2nc(-c3ccc(OC)cc3)ccc2c1N | inactive
63 | Cc1ccc(Nc2cc(C)nc3nc(Cc4ccc(Cl)cc4)nn23)cc1 | 22.4 µM (active)
64 | COc1ccc(C(=O)NCCNc2nc3c(C)cccc3cc2C#N)cc1OC | inactive
65 | COc1cc(/C=C/c2onc(C)c2[N+](=O)[O-])cc(OC)c1OC | inactive
66 | COc1ccc(C2C=C(c3ccccc3)Nc3nc(NC(C)=O)nn32)cc1 (stereo not drawn) | inactive
67 | COc1ccc(C[C@@H]2OC3(C=CC(=O)C=C3)O[C@H]2Cc2ccc(OC)cc2)cc1 | 3.98 µM (active)
68 | COc1ccc(-c2cc3ccc(O)c(CN4CCCC(C)C4)c3oc2=O)cc1OC (stereo not drawn) | inactive
69 | O=C(Nc1nc[nH]n1)c1cccc(S(=O)(=O)N2CCOCC2)c1 | inactive
70 | O=C(NC1CCN(Cc2ccccc2)CC1)c1ccccc1Cl | inactive
71 | COCCSc1ccccc1C(=O)N1CCc2ccccc21 | inactive
72 | Cc1ccc(C2CC(=O)Nc3cc4c(cc32)OCCO4)cc1 (stereo not drawn) | inactive
73 | CC1(Cc2ccccc2OC(F)(F)F)C(=O)Nc2ccc(-c3ccsc3)cc21 (stereo not drawn) | 39.8 µM (active)
74 | COc1ccc(-c2c(C)c3ccc(O)c(CN4CCC(C)CC4)c3oc2=O)cc1OC | inactive
75 | CCN(CC(=O)N(CC(C)C)c1c(N)n(CC(C)C)c(=O)[nH]c1=O)Cc1nc(O)c2ccccc2n1 | inactive
76 | CC(=O)Nc1sc2c(c1C(N)=O)CCN(Cc1ccccc1)C2 | inactive
77 | O=C(O)c1ccc(COc2ccc3ccccc3c2/C=C2/NC(=O)N(Cc3ccc(F)cc3)C2=O)cc1 | inactive
78 | Cn1c2nc(=O)n(-c3ccccc3)c(=O)c-2nc2c1CCCC2 | inactive

Row | Compound | Potency
79 | COc1cc(C(Nc2ccccn2)c2ccc3ccc(C)nc3c2O)cc(OC)c1O (stereo not drawn) | 39.8 µM (active)
80 | O=C(CSc1nc(-c2ccccc2)[nH]c1-c1ccccc1)Nc1ccc2c(c1)OCCO2 | 39.8 µM (active)
81 | Cc1ccc(S(=O)(=O)N(C)c2ccc(OC(=O)c3cccs3)cc2)cc1C | inactive
82 | Cc1ccc(S(=O)(=O)N2CCOCC2)cc1C(=O)N1C(=O)c2cccc(N)c2C1=O | inactive
83 | COc1ccc(C2CC(c3ccccc3C(F)(F)F)=NN2c2ccc(S(N)(=O)=O)cc2)cc1 (stereo not drawn) | inactive
84 | O=C(C1=CC=CN2CCS(=O)(=O)N=C12)N1CCN(c2cccc(Cl)c2)CC1 | inactive
85 | O=C(Oc1cc(=O)oc2c1c(=O)n1c3c(cccc23)CC1)c1ccccc1 | inactive
86 | CN1CCN(c2ccc(NC(=O)c3sc4ccccc4c3Cl)cc2)CC1 | inactive
87 | COc1cc(/C=N/NC(=O)c2ccccn2)cc2c1OCO2 | inactive
88 | Clc1ccc(-c2cn3nc4c(nc3n2)CCCC4)cc1 | inactive
89 | COc1ccccc1C1=NC(c2ccccc2)CN1c1ccccc1 (stereo not drawn) | inactive
90 | O=C(Nc1ccc(Cl)cc1)c1cnn2c1NC(c1ccccc1)=CC2c1ccccc1 (stereo not drawn) | inactive
91 | CCN1C(=O)c2cccc3c(S(=O)(=O)NC(Cc4ccccc4)C(=O)O)ccc1c23 (stereo not drawn) | inactive
92 | CSc1nc2sc3c(c2c(=O)n1CC(C)C)CC(C)(C)OC3 | inactive
93 | NC(=O)c1cc(-c2ccccc2)nc2ccc(Br)cc12 | inactive
94 | O=C(/C(=C\c1ccccc1)c1nc2ccccc2[nH]1)c1ccc(Cl)cc1 | 15.8 µM (active)
95 | CCOc1ccc(N2C(=O)/C(=C\NNc3nnc(C)c(O)n3)c3ccccc3C2=O)cc1 | inactive
96 | Cc1nnc(Sc2cc(NCCO)c([N+](=O)[O-])c3nonc23)s1 | 28.2 µM (active)
97 | COc1cc(OC)c(OC)cc1CNCC1COc2ccccc2O1 (stereo not drawn) | inactive
98 | CC(C)=CCc1c(-c2ccc(O)cc2O)oc2cc3c(c(O)c2c1=O)C=CC(C)(C)O3 | 39.8 µM (active)
99 | CCOc1ccc(NC(=O)CN2CCN(CC(=O)Nc3ccccc3OC)CC2)cc1 | inactive
100 | CC(=O)Nc1ccc2nc3c(=O)n(C)c(=O)n(C)c3nc2c1 | inactive
101 | CCCCCCn1c(=O)n2n(c1=O)[C@@H]1CN(S(=O)(=O)c3ccc(C)cc3)C[C@]1(O)[C@@H](OC(=O)NC1CCCC1)C2 | 44.7 µM (active)
102 | CCn1c([N+](=O)[O-])nc2c1c(=O)[nH]c(=O)n2C | 22.4 µM (active)
103 | COc1ccc2[nH]c(SCC(=O)NC(C)c3ccccc3)nc2c1 (stereo not drawn) | inactive
